This is a sample that favours compounds with a hit; in the whole collection about 1.1% have one here.
Mtb BioA inh – inhibitors of Mycobacterium tuberculosis BioA enzyme. purified M. tuberculosis BioA enzyme, plate reader. inhibition, % at 9.99 µM. actives 0.096% (n = 360,000). AID 602481; in the data active = inhibition above about 40%
SARS 3CLpro inh – SARS-CoV 3CLpro protease inhibition; actives 0.14% (n = 290,000); recombinant SARS-CoV 3CLpro, quenched FRET peptide cleavage; inhibition, % at 6 µM; P0C6X7; AID 1706; in the data active = inhibition above about 12%
Y pestis TopoI – blocks Yersinia pestis topoisomerase I activity | Y. pestis Topo-I cleavage product accumulation, plate reader | activity, % at 10 µM | actives 0.064% (n = 360,000) | AID 504884; in the data active = activity above about 50%, passing the limit was not always enough
PfHsp40 rescue – restores yeast growth despite PfHsp40 toxicity | S. cerevisiae expressing PfHsp40, growth rescue, ATP luminescence | growth rescue, % at 12.5 µM | actives 0.68% (n = 340,000); in the data active = growth rescue above about 28%, passing the limit was not always enough;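 note: yeast W303a lacking pdr1 and pdr3 grown in galactose medium; growth measured after three days at 30 °C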
BJeLR viability – kills HRASV12-expressing BJeLR cells; AID 1554; actives 0.17% (n = 300,000); inhibition, % (no concentration beside the values); BJeLR (HRASV12) viability, CellTiter-Glo ATP luminescence, 48 h; in the data active = inhibition above about 50%
MazEF act – increases E. coli MazEF RNase cleavage of RNA | FAM/BHQ RNA-DNA oligo cleavage fluorescence, 5 h | activation, % at 20 µM | AID 504720 | actives 0.32% (n = 350,000); in the data active = activation above about 50%
Target sequence (P0AE70 whole entry, looked up): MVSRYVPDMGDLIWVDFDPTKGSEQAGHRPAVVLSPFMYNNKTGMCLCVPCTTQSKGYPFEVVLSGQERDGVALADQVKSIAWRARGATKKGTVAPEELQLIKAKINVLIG
Numbers without * were called inactive; / = not tested or not shown; + = active, no number.

SMILES	Mtb BioA inh	SARS 3CLpro inh	Y pestis TopoI	PfHsp40 rescue	BJeLR viability	MazEF act
O=C(Cc1ccncc1)N1CC[C@@H]2[C@H]1c1cc(-c3cccc(F)c3)ccc1N[C@@H]2CO	0.5	/	/	/	/	/
CCC(=O)N1CCN(c2ccc(NC(=O)c3ccc([N+](=O)[O-])o3)cc2Cl)CC1	/	1.7	-2.7	9.0	10.9	6.0
O=C(Nc1nnc(-c2cccs2)o1)c1cccc(F)c1	0.4	-7.6	1.5	6.0	-4.9	10.0
COc1ccc(/C=C(\C#N)C(=O)NCCc2ccccc2)cc1OCc1ccccc1	/	-5.9	20.9	0.4	-13.9	83.6*
CC(c1ccc2c(c1)OCO2)n1c(=S)[nH]c2ccccc2c1=O (stereo not drawn)	9.7	/	-0.4	75.3*	/	-2.4
CCOC(=O)c1ccc(NC(=O)CC2C(=O)OCCN2CC)cc1 (stereo not drawn)	/	1.9	-7.5	218.6*	-7.7	4.6
Cc1ccc(-c2nc3ccc([N+](=O)[O-])cc3[nH]2)cc1	/	1.2	-14.2	111.5*	6.7	10.4
O=C(N/N=C/c1cn(-c2ccccc2)nc1-c1cccs1)c1ccccc1F	-0.2	-3.4	1.2	201.4*	-0.2	12.4
O=C(Nc1nnc(-c2cccs2)o1)c1cccc(Oc2ccccc2)c1	1.3	7.8	-0.7	500.1*	/	2.3
COc1ccc(NC(=O)N(C)C[C@@H]2OCCCC[C@@H](C)Oc3ccc(NS(=O)(=O)c4cccs4)cc3C(=O)N([C@@H](C)CO)C[C@H]2C)cc1	-5.5	/	/	/	/	/
C[C@H](CO)N1C[C@H](C)[C@@H](CN(C)Cc2ccc(Oc3ccccc3)cc2)Oc2c(NC(=O)Nc3cccc4ccccc34)cccc2C1=O	0.0	/	/	/	/	/
CCC(=O)C1=C(O)C(c2cccc(Oc3ccccc3)c2)CCC1=O (stereo not drawn)	5.0	2.9	-1.9	210.6*	5.5	4.9
Cn1cc(C(=O)N/N=C/C(Br)=C/c2ccccc2)ccc1=O	/	5.9	6.6	-1.3	-4.7	5.3
C[C@H]1CN([C@@H](C)CO)C(=O)c2cc(NS(=O)(=O)c3ccc(Cl)cc3)ccc2O[C@@H]1CN(C)CC1CC1	-1.7	/	/	/	/	/
C[C@@H]1CN([C@@H](C)CO)C(=O)Cc2cc(NC(=O)CCN3CCOCC3)ccc2O[C@H]1CN(C)C(=O)Nc1ccc(F)cc1	2.1	/	/	/	/	/
COc1cc2ccccc2cc1C(=O)N/N=C/c1cccnc1	71.6*	-5.5	0.9	-1.8	-0.5	-15.6
Cc1ccc(C)c(C(=O)c2c(C)nc3sccn23)c1	/	5.4	0.3	1.1	/	3.0
Cc1noc(C)c1NC(=O)N(C)C[C@@H]1Oc2ccc(NS(=O)(=O)c3cccs3)cc2CC(=O)N([C@H](C)CO)C[C@H]1C	-1.3	/	/	/	/	/
COCC(=O)N(C)C[C@H]1Oc2cc(C3=CCCC3)ccc2S(=O)(=O)N([C@@H](C)CO)C[C@H]1C	-1.1	/	/	/	/	/
COc1ccc2cc(C(=O)NCc3ccco3)c(=Nc3ccc(C(=O)O)cc3)oc2c1	2.0	0.1	-12.5	-2.3	-7.2	-3.3
COc1ccc2nc(NC(=O)c3ccoc3C)sc2c1	-1.7	0.5	-5.8	-3.8	75.4*	8.6
O=C(NNc1c(Cl)cc(Cl)cc1Cl)c1cccc([N+](=O)[O-])c1	1.8	1.6	-5.0	191.8*	-2.0	12.2
CO[C@H]1CN(C)C(=O)c2ccc(NC(C)=O)cc2OC[C@H](C)N(C(=O)c2ccccc2F)C[C@H]1C	-1.0	/	/	/	/	/
Cn1cccc1-c1cc(C(=O)N/N=C/c2cc(Br)ccc2O)[nH]n1	-2.2	6.0	-9.9	124.6*	23.7	15.8
Cc1cc(C)c2c(c1)c(C)cc1nnc(SCC(=O)c3cccs3)n12	-0.5	-0.4	30.2	0.1	7.6	73.7*
SMILES	Mtb BioA inh	SARS 3CLpro inh	Y pestis TopoI	PfHsp40 rescue	BJeLR viability	MazEF act
CCN1C=C(Cc2ccccc2C)C2=C(C1)C(c1ccccc1C)C(C#N)=C(N)O2 (stereo not drawn)	1.2	-2.8	24.1	0.3	-3.1	-3.6
COc1cccc(NC(=O)CSc2nc3ccccc3cc2Cc2ccccc2)c1	-0.6	3.6	21.6	2.5	-1.4	7.3
Cn1nc(-c2ccccn2)nc2c(=O)n(C)c(=O)nc1-2	-3.3	16.3*	-9.8	0.4	21.6	-11.1
S=C(Nc1ccccc1Cl)N(Cc1cccnc1)Cc1ccco1	/	-1.5	-5.0	0.2	3.3	-2.6
COc1ccc2nc(C)cc(N/N=C/c3ccc(F)cc3)c2c1	0.0	-23.0	-34.5	-1.3	93.2*	7.8
CC1CC(C)C(=NNC(N)=O)C(C(O)CC2CCC(=O)NC2=O)C1 (stereo not drawn)	1.0	/	-3.3	33.4*	/	10.7
CCN1C=C(Cc2ccc(F)cc2)C2=C(C1)C(c1ccc(F)cc1)C(C#N)=C(N)O2 (stereo not drawn)	0.5	1.8	-3.1	2.4	0.5	77.1*
C[C@H](CO)N1C[C@H](C)[C@@H](CN(C)C)Oc2ccc(NC(=O)Nc3ccc(C(F)(F)F)cc3)cc2CC1=O	5.8	/	/	/	/	/
Cc1nc2c(ccc3nc(NC(=O)Cc4ccccc4)sc32)s1	0.4	0.8	-6.0	29.3*	3.5	4.3
COc1ccc(S(=O)(=O)Nc2ccc3c(c2)C(=O)N([C@@H](C)CO)C[C@@H](C)[C@@H](CN(C)C(=O)Nc2cccc4ccccc24)O3)cc1	0.2	/	/	/	/	/
Cc1ccc(S(=O)(=O)N2[C@@H](c3ccc(Cl)cc3)C(C(=O)O)=CC[C@H]2c2ccc(Cl)c(Cl)c2)cc1	7.3	/	4.1	304.0*	/	-1.1
COc1ccc(Cn2c(-c3ccccc3C)nc3c(c(=O)c4ccccc4n3C)c2=O)cc1	-0.8	/	1.7	-0.7	5.8	67.0*
Cn1ncnc2c(=O)n(C)c(=O)nc1-2	0.1	/	5.6	0.2	21.4	-5.9
C[C@H](CO)N1C[C@H](C)[C@H](CN(C)C(=O)NC2CCCCC2)Oc2ccc(NC(=O)Cc3ccccc3)cc2CC1=O	-1.2	/	/	/	/	/
COc1ccc(-c2coc3cc(O)cc(O)c3c2=O)cc1	1.0	-4.9	1.0	199.3*	-1.5	2.3
O=C(NC1CCSc2ccccc21)c1cccc(Br)c1 (stereo not drawn)	-3.1	-0.2	9.0	94.1*	-5.7	-5.2
Cc1cc(S(N)(=O)=O)ccc1N=Cc1c(O)n(-c2ccccc2)c(=O)[nH]c1=O	/	5.0	4.4	-1.1	-2.9	0.1
C#CCOCCOCCOCCNc1nc(N2CCN(C(=O)CCCCCCCCCCNC(=O)[C@H](CO)n3cc(CCCSC)nn3)CC2)nc(N2CCN(C(=O)CCCCCCCCCCNC(=O)[C@H](CCCCN)n3cc(CCO)nn3)CC2)n1	-0.5	/	-6.7	-2.0	/	-27.1
C[C@H]1CN([C@@H](C)CO)C(=O)c2cc(-c3ccccc3)cnc2O[C@@H]1CN(C)C(=O)NC1CCCC1	0.8	/	/	/	/	/
CC1=Nc2cc(C(=O)NCC3CCCO3)ccc2Sc2ccc(C)cc21 (stereo not drawn)	-3.1	5.0	17.0	1.0	26.6	-11.1
Cc1nc2sc(C(=O)OCC(=O)N3c4ccccc4CC3C)c(C)c2c(=O)[nH]1 (stereo not drawn)	/	-3.4	-4.5	1.7	-2.5	72.2*
COc1cccc(CNC(=O)COc2ccc(C(=O)c3ccccc3)cc2)c1	1.3	-7.6	41.3	499.3*	0.0	2.7

Screens as filed in PubChem BioAssay.
